The full ranking holds about 1,100 compounds; the median of “Renilla luciferase signal (cell health) relative to plate median” is about 0.97, and the highest 2% start at about 1.6. This excerpt belongs to a sample that is enriched for the highest values.
Tested on: HEK293T (UBE3A T485A transfected, BAR Wnt reporter)
Assay: Renilla luciferase signal (cell health) relative to plate median (fold (linear ratio)); higher = higher Renilla signal
Conditions: 24 h
Summary of the method: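 Using Fugene 6, HEK293T cells in white 384-well plates (4500 cells/well; DMEM, 10% FBS, 37°C, 5% CO2) were transfected with a BAR firefly luciferase Wnt reporter, TK-Renilla and an expression plasmid. After four hours, robots dosed the chemicals at 0.01–100 uM, and a Dual-Glo luciferase readout followed 24 h later. Per-plate median-centred firefly/Renilla ratios gave Wnt activity, while per-plate median-centred raw Renilla signals gave cell health. Four biological replicates were averaged.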

SMILES | Renilla luciferase signal (concentration: 0.01 uM) | Renilla luciferase signal (concentration: 0.1 uM) | Renilla luciferase signal (concentration: 1 uM) | Renilla luciferase signal (concentration: 10 uM) | Renilla luciferase signal (concentration: 100 uM)
CC[C@H](C)C(=O)O[C@H]1C[C@H](O)C=C2C=C[C@H](C)[C@H](CC[C@@H](O)C[C@@H](O)CC(=O)[O-])[C@H]21.[Na+] [Pravastatin sodium] |  | 1.01 | 0.866 | 1.1 | 1.15
CCCCCCc1ccc(O)cc1O [4-Hexylresorcinol] |  | 0.881 | 1.04 | 0.888 | 0.0332
CCOCCOCCO [2-(2-Ethoxyethoxy)ethanol] |  | 0.939 | 1.02 | 0.906 | 1.17
O=[N+]([O-])c1ccc([O-])cc1.[Na+] [Sodium 4-nitrophenolate] |  | 0.98 | 0.86 | 0.924 | 0.669
Cc1ncc([C@@H](CCCCCCc2ccc3c(n2)NCCC3)CC(=O)O)cn1 |  | 0.747 | 0.794 | 0.796 | 0.82
CN(C)C(=O)Nc1ccc(Cl)c(Cl)c1 [Diuron] | 0.747 | 1.11 | 1.06 | 0.951 | 0.328
CC[C@H]1CC[C@H](NCc2cc3c(cc2OC)[C@H]2C[C@H]2C(=O)N3C)[C@H](c2ccccc2)N1 |  | 0.925 | 0.69 | 0.042 | 0.0275
O=C(O)CC(O)(CC(=O)O)C(=O)O [Citric acid] |  | 0.965 | 0.981 | 1.13 | 1.46
Cc1c(C)c2c(c(C)c1O)CCC(C)(COc1ccc(CC3SC(=O)NC3=O)cc1)O2 (configuration not stated) [Troglitazone] |  | 0.923 | 0.982 | 0.892 | 0.0852
OCCC(F)(F)C(F)(F)C(F)(F)C(F)(F)C(F)(F)C(F)(F)C(F)(F)C(F)(F)F [1,1,2,2-Tetrahydroperfluoro-1-decanol] |  | 0.4 | 0.824 | 0.813 | 1.27
CCc1c(C(=O)NN2CCCCC2)nn(-c2ccc(Cl)cc2Cl)c1-c1ccc(Br)cc1 [Surinabant] |  | 1.06 | 1.07 | 0.127 | 0.363
c1ccc2occc2c1 [2,3-Benzofuran] |  | 0.785 | 0.78 | 0.808 | 1.07
CC[C@H]1OC(=O)[C@H](C)[C@@H](O[C@H]2C[C@@](C)(OC)[C@@H](O)[C@H](C)O2)[C@H](C)[C@@H](O[C@@H]2O[C@H](C)C[C@H](N(C)C)[C@H]2O)[C@](C)(O)C[C@@H](C)C(=O)[C@H](C)[C@@H](O)[C@]1(C)O [Erythromycin] |  | 0.894 | 1.14 | 2.38 | 5.97
OC12N=C(c3ccccc3)SC1Cc1cc(Cl)ccc12 (configuration not stated) |  | 1.14 | 1.13 | 1.03 | 0.714
Cn1cnc([N+](=O)[O-])c1Sc1ncnc2nc[nH]c12 [Azathioprine] |  | 0.939 | 0.983 | 0.605 | 0.0481
CCN(Cc1c(F)cccc1Cl)c1c([N+](=O)[O-])cc(C(F)(F)F)cc1[N+](=O)[O-] [Flumetralin] | 1.1 | 0.795 | 0.84 | 1 | 0.766

SMILES | Renilla luciferase signal (concentration: 0.01 uM) | Renilla luciferase signal (concentration: 0.1 uM) | Renilla luciferase signal (concentration: 1 uM) | Renilla luciferase signal (concentration: 10 uM) | Renilla luciferase signal (concentration: 100 uM)
CC(C)(C)CC(C)(C)c1ccc(O)c(-n2nc3ccccc3n2)c1 [Octrizole] |  | 1.08 | 1.17 | 1.27 | 1.31
O=C1OC(=O)C2C3C=CC(C3)C12 (configuration not stated) [2-Norbornene-5,6-dicarboxylic anhydride] |  | 0.885 | 0.853 | 0.966 | 1.39
Cc1cn([C@H]2C=C[C@@H](CO)O2)c(=O)[nH]c1=O [Stavudine] |  | 0.957 | 1.07 | 0.973 | 0.903
Cc1occc(=O)c1O [Maltol] |  | 0.895 | 0.982 | 0.967 | 1.11
C=CCc1cc(S(=O)(=O)c2ccc(O)c(CC=C)c2)ccc1O [4,4'-Sulfonylbis[2-(prop-2-en-1-yl)phenol]] |  | 1 | 1.11 | 1.34 | 0.0284
Nc1cccc(N)c1 [1,3-Benzenediamine] |  | 1.19 | 1.05 | 1.19 | 1.74
CNC(CC(=O)O)C(=O)O (configuration not stated) | 1.02 | 1.14 | 0.949 | 1.02 | 1.9
O=c1c(-c2ccc(O)cc2)coc2cc(O)cc(O)c12 [Genistein] | 0.617 | 0.604 | 0.77 | 0.58 | 1.01
Cn1cc[nH]c1=S [Methimazole] |  | 0.331 | 0.23 | 0.141 | 2.27
CC(=O)OC1C(=O)C2(C)C(O)CC3OCC3(OC(C)=O)C2C(OC(=O)c2ccccc2)C2(O)CC(OC(=O)C(O)C(NC(=O)c3ccccc3)c3ccccc3)C(C)=C1C2(C)C (configuration not stated) [Taxol] | 0.147 | 0.104 | 0.111 | 0.131 | 0.0793
Cc1ccc(N)cc1O [5-Amino-2-methylphenol] |  | 1 | 1.22 | 1.28 | 1.78
c1ccc(Nc2ccccc2)cc1 [Diphenylamine] | 1.09 | 1.05 | 1.06 | 1.09 | 1.82
Cn1c(=O)c2c(ncn2C)n(C)c1=O [Caffeine] | 1.18 | 0.946 | 0.966 | 0.989 | 1.67
CCOCCO [2-Ethoxyethanol] |  | 1.23 | 1.26 | 1.38 | 1.66
C#CCOC(=O)[C@@H](C)Oc1ccc(Oc2ncc(Cl)cc2F)cc1 [Clodinafop-propargyl] | 0.926 | 1.11 | 1.04 | 1.01 | 0.269

Source: the supplement of paper PMC9254222
